# Screening results: PubChem, National Center for Advancing Translational Sciences (NCATS)
# Compounds with a hit are over-represented: about 12% of the library has one in this group of screens.
# MARV entry inh: inhibitors of Marburg virus binding or cell entry; 1.8% of 300,000 active; Marburg virus pseudotyped entry inhibition, cell reporter; Potency, µM (top dose mostly 37.8 µM), without a hit: at the highest dose activity change, negative = inhibition, most hits filed as inhibitors; calls by dose curve; tested in HEK293 cells; further: potency means the concentration at half of the fitted maximal effect; on the % scale 0 is the no-effect control and ±100 the full control effect
# LASV entry inh: inhibitors of Lassa virus binding or cell entry | Potency, µM (top dose mostly 37.9 µM), inactives show at the top dose activity change, negative = inhibition, most hits filed as inhibitors | Lassa virus pseudotype entry inhibition, cell reporter | 1.2% of 300,000 active | AID 540256; calls by dose curve; tested in HEK293 cells; further: potency means the concentration at half of the fitted maximal effect; on the % scale 0 is the no-effect control and ±100 the full control effect; nearly all actives have a fitted effect of over 50% in size
# Cycloheximide cs: counter-screen for Shiga toxin inhibitors: cycloheximide protein synthesis inhibition | AID 2314 | max response, % | cell reporter, cycloheximide protein synthesis inhibition counterscreen | 12% of 300,000 active; in the data active means max response mostly above about 13%, no sharp cut-off; inactive means mostly below about 14%; further: read at 38.3 µM for the half of the compounds with a filed dose; 0% is about no effect
# Shiga toxin inh: blocks Shiga toxin action in Vero cells; Vero cells, Shiga toxin protein synthesis inhibition reporter; inhibition, % at 38.7 µM; 9.2% of 290,000 active; in the data active means inhibition mostly above about 28%, no sharp cut-off; inactive means mostly below about 43%; further: 0% is about no effect
# An asterisk follows results filed as active; u = inconclusive; x = no result given; [ ] = dose if it differs, or a comment.
SMILES,MARV entry inh,LASV entry inh,Cycloheximide cs,Shiga toxin inh
COc1ccc(C(=O)Nc2sc3c(c2C(=O)O)CC(C)(C)OC3)cc1,4.5µM*,u,-3,13
O=C1/C(=C/c2ccco2)SC(=S)N1CC1CCCO1 (centres undefined),0%[14.2 µM],-1%,26*,63*
CN(C)CCCN(C(=O)c1cccs1)c1nc2cc3c(cc2s1)OCO3,0%[46.1 µM],x,17*,40
CC1CC(C)CN(CC(C)(C)NS(=O)(=O)c2ccc(Cl)cc2)C1 (centres undefined),u,19%,-4,-13
COc1cccc(OCC(=O)NNC(=O)C(=O)Nc2ccc(OC)cc2OC)c1,-14%[46.1 µM],16%[46.1 µM],7,-3
O=C(CSc1nnc(CCc2ccccc2)n1-c1ccc(Cl)cc1)c1ccccc1,-17%,u,-7,-9
CC1CCN(CCC(=O)N/N=C/c2ccc([N+](=O)[O-])cc2)CC1,-7%[46.1 µM],x,-8,8
Cc1cccc(C2c3[nH]c4ccccc4c3CCN2Cc2cccn2-c2ncccn2)c1 (centres undefined),u,11µM*,12,17
COc1ccc(CNC(=O)C2CCCN(S(=O)(=O)c3c(C)noc3/C=C/N(C)C)C2)cc1 (centres undefined),x,x,1,-3
COc1ccc(NC(=O)/C=C/c2ccco2)cn1,-29%[46.1 µM],-22%,36*,90*
C/C(Cn1nnc([N+](=O)[O-])n1)=N\NC(=O)c1ccc(Cl)c(Cl)c1,u,-22%,-1,-17
CCOc1ccc(C(=O)Nc2ccc3c(c2)OCCO3)cc1OC,u,-30%,20*,63*
CC1CCCCC1NC(=O)c1cc2ccccc2o1 (centres undefined),-1%,21%,35*,35*
CCOc1ccc(C2c3[nH]c4ccccc4c3CCN2C(=O)CSc2ccccc2)cc1 (centres undefined),x,6.3µM*,x,x
Cc1ccc(C)c(Cn2c(SCC(=O)NCc3ccccc3)nc3ccccc32)c1,x,-30%[46.1 µM],x,x
O=C(O)CCCNC(=O)c1nn(Cc2ccccc2)c(=O)c2ccccc12,-15%,-3%,-4,18
CCOC(=O)c1ccccc1NC(=O)CSc1nc2ncccc2o1,x,10%[46.1 µM],x,x
COCC(=O)OCC(=O)Nc1cc(C)c(C)cc1[N+](=O)[O-],5%[46.1 µM],1%,16*,24
O=C(COc1ccc(Cl)cc1)N/N=C/c1cccc2cccnc12,u,9%,-2,-35
Cn1c(=O)cc(OCC(=O)NCc2cccs2)c2ccccc21,12%[46.1 µM],-20%[46.1 µM],18,51*
CCN(CC)C(=O)Oc1ccc(Br)c2ccccc12,u,u,1,-5
COc1ccc(C(=O)NC(=S)NNC(=O)c2ccc(NC(C)=O)cc2)cc1Br,u,-26%,10,-7
O=C(NCCc1ccccc1)c1ccccc1NC(=O)C1CCCO1 (centres undefined),u,u,30*,67*
COc1ccc2c(c1)C(=O)c1ccccc1CO2,u,-5%,53*,117*
CCCCn1nc(C(=O)N[C@@H](CCSC)c2nc3ccccc3[nH]2)c2ccccc2c1=O,u,0%,-3,21
SMILES,MARV entry inh,LASV entry inh,Cycloheximide cs,Shiga toxin inh
O=C(CSc1nnc(-c2ccc(Cl)cc2)o1)Nc1ccc(F)cc1,0%[46.1 µM],u,x,x
C=CCn1c(C)cc(C(=O)COc2nncc3ccccc23)c1C,-5%,-14%,69*,159*
COc1cc(/C=C2/C(=N)N3C=CSC3=NC2=O)ccc1OCCCOc1ccccc1C,u,-6%,10,54*
COc1ccc(/C=N/Nc2nc(C(=O)O)cs2)cc1,x,x,25*,34*
CCOC(=O)c1ccccc1NC(=O)n1ncc2cc(Cl)ccc21,7%[46.1 µM],6%[46.1 µM],x,x
CCOC(=O)C1CCN(C(=O)CCCOc2ccccc2)CC1,-18%,-5%,36*,64*
O=C(NC1CCN(Cc2ccc(Cl)c(Cl)c2)CC1)c1ccccc1,u,11%[46.1 µM],-2,20
O=C(NCCSc1ccccc1)c1ccc(CN2CCOCC2)cc1,x,x,36*,62*
Cc1cc(SCC(=O)NCCC2=CCCCC2)nc2ccccc12,u,-3%,2,-10
Brc1cccc(OCCSc2ncccn2)c1,u,-18%,33*,44*
CCCN(CCC)C(=O)CSc1nc2ccsc2c(=O)n1NC(=O)c1ccccc1,0%,-2%,19*,32
Cc1ccc(NC(=O)C2CCCN(C(=O)c3ccc(Cl)cc3)C2)cc1S(=O)(=O)N1CCOCC1 (centres undefined),u,u,-2,-5
COc1cc(C#N)c(NS(=O)(=O)c2ccc3[nH]c(=O)sc3c2)cc1OC,15%[46.1 µM],4%[46.1 µM],1,-7
N#C/C(=C\c1cccs1)C(=O)Nc1nccs1,u,21%,27*,65*
CCCc1nc2ccccc2c(=O)n1/N=C/c1ccc(O)cc1O,-10%,-19%,6,-10
CC(C)(C)c1ccc(/C=N/N2CCN(c3ccccn3)CC2)cc1,-19%[14.2 µM],u,9,21
C[C@H]1Cc2c(-c3ccccc3)nc3c(c2CO1)CN(C(=O)Nc1cccc(C#N)c1)CC3,-24%[14.2 µM],x,x,x
COc1ccc(S(=O)(=O)NC(C)C(=O)Nc2ccc3c(c2)OCCO3)cc1OC (centres undefined),-13%[46.1 µM],2%,-2,1
COc1ccc(CCNC(=O)CN2C(=O)NC3(CCCCC3C)C2=O)cc1 (centres undefined),-13%[46.1 µM],13%[46.1 µM],x,x
CC1CCC(NC(=O)c2cccc(S(=O)(=O)N3CCN(c4ccc(F)cc4)CC3)c2)CC1 (centres undefined),-2%,-3%,x,x
CC(C)C(=O)Nc1cccc(NC(=O)c2cc3ccccc3o2)c1,-3%,17%,54*,42*
COc1cccc(C(=O)NCc2cn3ccccc3n2)c1,-11%[46.1 µM],-4%[46.1 µM],x,x
O=c1c2ccccc2oc2ccc(NCCCN3CCOCC3)cc12,x,x,36*,43*
COCCCn1c(=O)c2ccccc2n(Cc2cccc(C)c2)c1=O,x,x,-2,-15
O=C(COc1ccccc1)Nc1cccc2nsnc12,3%,12%,66*,35
Cc1cccc(/C=N\NC(=O)c2ccccc2-n2cccc2)c1,-21%[14.2 µM],-18%,21,37
COCC(=O)OCC(=O)Nc1ccccc1-c1ccccc1,0%[14.2 µM],1%,-3,-5
O=C(c1ccco1)N1CCN(c2nc3ccsc3c(=O)s2)CC1,x,x,31*,49*
Cc1cc(C)n(-c2nnc(NC(C)(C)C)nn2)n1,44%,u,26*,54*
CC(=O)Nc1ccc(SCCN2CCN(CC(C)C)CCC2=O)cc1,x,x,-5,-5
